Experimental data: publication PMC4336329 (PLoS ONE, 2015)
Among all 310,000 compounds or so, about 14,000 (4.5%) showed an effect of 50% or more. The effect is printed as a negative number. Shown is part of a subset that was picked to be rich in strong results.

What follows are compounds tested against human ether-à-go-go-related gene (hERG) potassium channel (human, UniProt Q12809) (assay: primary screen, population patch clamp on CHO cells stably expressing hERG; higher = less effect of the substance).
Chain of human ether-à-go-go-related gene (hERG) potassium channel (Q12809 whole entry, looked up): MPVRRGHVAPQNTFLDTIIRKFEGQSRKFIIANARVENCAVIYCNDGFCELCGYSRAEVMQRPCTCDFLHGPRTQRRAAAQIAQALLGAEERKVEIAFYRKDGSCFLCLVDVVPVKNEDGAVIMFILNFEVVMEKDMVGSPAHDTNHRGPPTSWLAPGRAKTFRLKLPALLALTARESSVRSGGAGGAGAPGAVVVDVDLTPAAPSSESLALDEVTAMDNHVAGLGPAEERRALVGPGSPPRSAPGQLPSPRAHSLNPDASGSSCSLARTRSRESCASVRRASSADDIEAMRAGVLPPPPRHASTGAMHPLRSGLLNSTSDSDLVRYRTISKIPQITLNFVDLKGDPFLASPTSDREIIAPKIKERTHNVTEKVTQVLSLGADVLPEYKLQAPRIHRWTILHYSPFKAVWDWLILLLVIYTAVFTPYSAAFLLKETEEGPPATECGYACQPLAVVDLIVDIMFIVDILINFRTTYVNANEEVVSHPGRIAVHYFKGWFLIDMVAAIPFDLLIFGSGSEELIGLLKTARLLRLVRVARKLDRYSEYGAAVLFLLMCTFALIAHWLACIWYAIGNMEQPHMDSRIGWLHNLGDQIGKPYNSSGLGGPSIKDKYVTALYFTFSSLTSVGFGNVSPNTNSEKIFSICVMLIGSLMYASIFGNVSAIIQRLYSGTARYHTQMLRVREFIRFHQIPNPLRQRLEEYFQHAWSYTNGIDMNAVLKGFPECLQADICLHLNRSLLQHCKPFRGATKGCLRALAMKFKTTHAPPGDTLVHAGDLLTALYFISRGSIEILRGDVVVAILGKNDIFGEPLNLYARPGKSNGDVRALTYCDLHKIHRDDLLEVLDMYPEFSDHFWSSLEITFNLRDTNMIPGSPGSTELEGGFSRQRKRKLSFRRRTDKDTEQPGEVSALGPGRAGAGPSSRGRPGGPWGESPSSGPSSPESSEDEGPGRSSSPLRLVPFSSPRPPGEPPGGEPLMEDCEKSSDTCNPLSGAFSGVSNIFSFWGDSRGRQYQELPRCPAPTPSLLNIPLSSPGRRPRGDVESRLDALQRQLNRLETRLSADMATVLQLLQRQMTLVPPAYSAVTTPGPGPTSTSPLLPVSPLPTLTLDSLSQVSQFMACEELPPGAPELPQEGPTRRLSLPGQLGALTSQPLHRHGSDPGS
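Note: peak tail current of the secondary pulse compared with the same well before compound.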

Going from Cc1cccc(-c2nc3c(c(=O)c4ccccc4n3C)c(=O)n2-c2ccccc2)c1 to O=S(=O)(c1ccccc1)c1cnn(-c2ccccc2)c1-c1ccc(F)cc1, the “hERG current change (%, negative = inhibition) at 10uM” value falls from 14% to -0.19%.

First: Cc1cccc(S(=O)(=O)c2c(N)n(/N=C/c3cccnc3)c3nc4ccccc4nc23)c1
Second: COc1cccc2c1Oc1ncccc1N(C(=O)CCC(=O)NCc1cccc(C)c1)C2
The “hERG current change (%, negative = inhibition) at 10uM” value of the first is higher: -4.67% for the first, -23.5% for the second.

Compared with COc1cc(C(=O)NCC(c2cccs2)N2CCOCC2)cc(OC)c1OC (stereo not drawn), COc1cc2nc(-c3cccs3)oc(=O)c2cc1OC is lower in “hERG current change (%, negative = inhibition) at 10uM” value: 11.5% for the first, 4.77% for the second.

Compared with Cc1cccc(C)c1OC(=O)Cc1ccccc1[N+](=O)[O-], O=C(Cc1ccccc1)N/N=C/c1ccc(-c2ccc([N+](=O)[O-])cc2)o1 is higher in “hERG current change (%, negative = inhibition) at 10uM” value: -4.62% for the first, 4.21% for the second.

First: CCCOc1ccc(C(=O)NNC(=O)c2cccc(S(=O)(=O)N3CCN(C(C)=O)CC3)c2)cc1OC
Second: COc1ccccc1C(CNC(=O)CNC(=O)c1ccc(Cl)c(Cl)c1)N1CCCC1 (stereo not drawn)
The “hERG current change (%, negative = inhibition) at 10uM” value of the first is higher: -13.8% for the first, -32.9% for the second.

Going from COc1cc(C2Nc3cccc4cccc(c34)N2)ccc1OC(C)=O to COc1cccc2cc(C(=O)NCCc3ccccc3)oc12, the “hERG current change (%, negative = inhibition) at 10uM” value falls from 11.2% to -20.1%.

First: CC(NC(=O)C(=O)N1CCOCC1)C(c1cccs1)N1CCN(c2ccccc2)CC1 (stereo not drawn)
Second: O=C(CCN1CCN(c2ccccc2)CC1)N/N=C/c1ccccc1O
The “hERG current change (%, negative = inhibition) at 10uM” value of the first is higher: 8.31% for the first, -16% for the second.

Going from Cc1ccc(C)c(NC(=S)N2CCCCCC2)c1 to CCCCNC(=O)c1cn(CC)c2ccc(S(=O)(=O)N3CCCCCC3)cc2c1=O, the “hERG current change (%, negative = inhibition) at 10uM” value rises from 0.578% to 7.01%.

First: O=[N+]([O-])c1nn(-c2ccccc2)[n+]([O-])c1N1CCN(c2ccccc2)CC1
Second: O=C(c1ccco1)N1CCN(c2c([N+](=O)[O-])nn(-c3ccc(Cl)cc3)[n+]2[O-])CC1
The “hERG current change (%, negative = inhibition) at 10uM” value of the first is higher: -0.32% for the first, -57.2% for the second.

Compared with O=C(c1ccco1)N1CCN(c2ccc(Cl)c(Cl)c2)CC1, O=C(c1ccco1)N1CCN(c2c([N+](=O)[O-])nn(-c3cccc(Cl)c3)[n+]2[O-])CC1 is lower in “hERG current change (%, negative = inhibition) at 10uM” value: -29.7% for the first, -38.1% for the second.

First: Cc1nn(C)c(C(=O)N2CCN(C(=O)c3ccco3)CC2)c1[N+](=O)[O-]
Second: Cc1cccc(-n2nc([N+](=O)[O-])c(N3CCN(C(=O)c4ccco4)CC3)[n+]2[O-])c1
The “hERG current change (%, negative = inhibition) at 10uM” value of the first is higher: 8.95% for the first, -68.7% for the second.

Compared with Cc1ccc(NC(=O)CC2SC(=NCC3CCCO3)NC2=O)cc1Cl (stereo not drawn), COc1ccc(NC(=O)CSc2nnc(-c3ccoc3C)n2CC2CCCO2)cc1 (stereo not drawn) is lower in “hERG current change (%, negative = inhibition) at 10uM” value: -3.57% for the first, -5.04% for the second.

Compared with Cc1c(C)n2c(SCC(=O)NC3CCCCC3)nnc2[nH]c1=O, O=C(COC(=O)/C=C/c1ccc(Br)o1)NC1CCCCC1 is higher in “hERG current change (%, negative = inhibition) at 10uM” value: -8.13% for the first, 11% for the second.

Going from CCCCN(C(=O)c1ccco1)C1CCS(=O)(=O)C1 (stereo not drawn) to COc1ccccc1CCN1CCCC(CN(C)C(=O)c2ccco2)C1 (stereo not drawn), the “hERG current change (%, negative = inhibition) at 10uM” value falls from 0.36% to -68.9%.

First: O=C1c2ccc(-c3ccc4c(c3)C(=O)N(CCO)C4=O)cc2C(=O)N1CCO
Second: CN1C(=O)c2ccccc2Sc2ccc(NC(=O)NC3CC3)cc21
The “hERG current change (%, negative = inhibition) at 10uM” value of the first is higher: 14.6% for the first, -11% for the second.

Going from Cc1ccccc1CC(=O)N(CCN(C)C)CC1CCCN(Cc2ccccc2F)C1 (stereo not drawn) to CN(C)CCN(CC1CCCN(Cc2ccccc2F)C1)C(=O)c1ccc(F)cc1 (stereo not drawn), the “hERG current change (%, negative = inhibition) at 10uM” value rises from 1.19% to 3.46%.

Compared with COc1ccccc1CCN1CCCC(CN(C)C(=O)c2ccc3nc[nH]c3c2)C1 (stereo not drawn), COc1ccccc1CCN1CCCC(CN(C)C(=O)c2ccoc2)C1 (stereo not drawn) is lower in “hERG current change (%, negative = inhibition) at 10uM” value: 12.1% for the first, -51.2% for the second.

First: COc1ccccc1CCN1CCCC(CN(C)CC(C)(C)CO)C1 (stereo not drawn)
Second: COCC(=O)N(C)CC1CCCN(CCc2ccccc2OC)C1 (stereo not drawn)
The “hERG current change (%, negative = inhibition) at 10uM” value of the first is lower: -0.609% for the first, 7.26% for the second.

First: CN(CC1CCCN(CCc2ccccc2F)C1)C(=O)c1ccoc1 (stereo not drawn)
Second: Cc1occc1C(=O)N(C)CC1CCCN(CCc2ccccc2F)C1 (stereo not drawn)
The “hERG current change (%, negative = inhibition) at 10uM” value of the first is lower: -66.7% for the first, -51.1% for the second.

Going from O=c1[nH]oc2cc(Cl)ccc12 to CC1CC(=O)Nc2ccc([N+](=O)[O-])cc2N1C (stereo not drawn), the “hERG current change (%, negative = inhibition) at 10uM” value falls from 11.3% to 7.59%.

First: CCOc1ccc(OCC(=O)Nc2ccc(S(N)(=O)=O)cc2)cc1
Second: CCOc1ccc(NC(=O)CN(C)C(=O)CCCc2c[nH]c3ccccc23)cc1OCC
The “hERG current change (%, negative = inhibition) at 10uM” value of the first is lower: -7.32% for the first, -3.25% for the second.

First: O=C(NCc1cccs1)c1nc2c(nnn2Cc2ccccc2Cl)c(=O)[nH]1
Second: Cc1cc(NC(=O)CSc2nnc(-c3ccc(Br)o3)n2Cc2ccccc2)no1
The “hERG current change (%, negative = inhibition) at 10uM” value of the first is higher: 5.42% for the first, -51.2% for the second.

Going from COC(=O)CSc1nn(-c2ccc(F)cc2)c(=S)s1 to Cc1occc1-c1nnc(SCC(=O)Nc2ccc(F)cc2)n1Cc1ccccc1, the “hERG current change (%, negative = inhibition) at 10uM” value falls from -2.71% to -49.4%.

Going from Cn1c(CC(=O)Nc2ccccc2)nnc1SCCOc1ccccc1 to Cc1nnc(SCC(=O)Nc2ccccc2)n1CCc1ccccc1, the “hERG current change (%, negative = inhibition) at 10uM” value falls from 2.08% to -33%.

First: Cc1cc(C)c(C(=O)N(C)C2CCCN(Cc3ccccc3F)C2)o1 (stereo not drawn)
Second: Cc1cc(C)c(C(=O)N(CCN(C)C)CC2CCCN(Cc3ccccc3F)C2)o1 (stereo not drawn)
The “hERG current change (%, negative = inhibition) at 10uM” value of the first is lower: -0.652% for the first, 7.61% for the second.

Going from Cc1cc(C)c(C(=O)N(C)CC2CCCN(CCc3ccccc3F)C2)o1 (stereo not drawn) to O=C(c1cc(=O)c2ccccc2o1)N1CCN(c2ccccc2F)CC1, the “hERG current change (%, negative = inhibition) at 10uM” value rises from -70.4% to -15.3%.

Compared with CCCn1c(SCC(=O)Nc2nccs2)nnc1-c1cccnc1, CCCn1c(SCC(=O)Nc2ccccc2-c2ccccc2)nnc1-c1ccoc1C is lower in “hERG current change (%, negative = inhibition) at 10uM” value: -0.265% for the first, -26% for the second.

First: COc1cccc(NC(=O)c2oc3ccccc3c2NC(=O)c2ccc3c(c2)OCO3)c1
Second: CC(=O)c1ccc(NC(=O)CSc2nnc(-c3ccoc3C)n2Cc2ccccc2)cc1
The “hERG current change (%, negative = inhibition) at 10uM” value of the first is higher: 5.18% for the first, -30.8% for the second.

Compared with O=C1C2CC=CCC2C(=O)N1c1n[nH]c(Cc2ccccc2)n1 (stereo not drawn), Cc1cc(NC(=O)CSc2nnc(C3CC3)n2Cc2ccccc2)no1 is lower in “hERG current change (%, negative = inhibition) at 10uM” value: 2.31% for the first, -8.63% for the second.

Compared with CCCCN(CCCC)CCNC(=O)c1cn(CC)c2ccc(S(=O)(=O)N3CCCC3)cc2c1=O, CCCCN(CCCC)CCNC(=O)c1cn(C)c2ccc(S(=O)(=O)N3CCCC3)cc2c1=O is higher in “hERG current change (%, negative = inhibition) at 10uM” value: -65.7% for the first, -57.9% for the second.

First: CCCCSCCCNC(=O)c1cn(C)c2ccc(S(=O)(=O)N3CCCC3)cc2c1=O
Second: CCCCNC(=O)c1cn(C)c2ccc(S(=O)(=O)N3CCCC3)cc2c1=O
The “hERG current change (%, negative = inhibition) at 10uM” value of the first is lower: 11.2% for the first, 12.6% for the second.

Compared with CCCCNC(=O)c1cn(CC)c2ccc(S(=O)(=O)N3CCCC3)cc2c1=O, CC(C)[C@H](NC(=O)C1CCN(S(=O)(=O)c2ccccc2)CC1)C(=O)NCc1ccccc1 is higher in “hERG current change (%, negative = inhibition) at 10uM” value: -38.1% for the first, 10.2% for the second.

First: Cc1cccc(C)c1NC(=O)CSc1nnc(-c2ccoc2C)n1CCc1ccccc1
Second: Cc1ccccc1NC(=O)CSc1nnc(-c2ccoc2C)n1CCc1ccccc1
The “hERG current change (%, negative = inhibition) at 10uM” value of the first is higher: -46.3% for the first, -59.6% for the second.

Compared with COc1ccccc1NC(=O)CSc1nnc(-c2ccoc2C)n1C, Cc1occc1-c1nnc(SCC(=O)Nc2ccccc2)n1C is higher in “hERG current change (%, negative = inhibition) at 10uM” value: -1.59% for the first, 9.72% for the second.

Compared with COc1ccccc1NC(=O)CSc1nnc(-c2ccoc2C)n1CCc1ccccc1, Cc1occc1-c1nnc(SCC(=O)Nc2ccccc2)n1CCc1ccccc1 is lower in “hERG current change (%, negative = inhibition) at 10uM” value: -64.8% for the first, -67% for the second.

Compared with Cc1occc1-c1nnc(SCC(=O)Nc2ccccc2)n1Cc1ccccc1, Cc1occc1-c1nnc(SCC(=O)NCCc2ccccc2)n1Cc1ccccc1 is lower in “hERG current change (%, negative = inhibition) at 10uM” value: -76.3% for the first, -81.1% for the second.

Going from COc1ccccc1NC(=O)CSc1nnc(C)n1CCc1ccccc1 to COc1ccc(NC(=O)CSc2nnc(-c3ccoc3C)n2CCc2ccccc2)cc1, the “hERG current change (%, negative = inhibition) at 10uM” value falls from -14.3% to -54.3%.

First: CSc1nc(SC)c2c3c(oc2n1)COC(C)(C)C3
Second: C/C(=N\NC(=O)C1(C)CC1(Br)Br)c1ccc(NC(=O)c2ccc(C)o2)cc1 (stereo not drawn)
The “hERG current change (%, negative = inhibition) at 10uM” value of the first is higher: 7.86% for the first, -8.92% for the second.

Going from Cc1ccc(N2CCN(/N=C/C(Cl)=C/c3ccccc3)CC2)cc1 to CC(=O)Nc1ccc(/C=N/NC(=O)CCN2CCN(c3ccccc3)CC2)cc1, the “hERG current change (%, negative = inhibition) at 10uM” value rises from -5.13% to -2.3%.

Compared with O=C(CN(Cc1ccco1)C(=O)c1ccc(Cl)cc1)Nc1c(Cl)cc(Cl)cc1Cl, O=C(/C=C/c1ccco1)NC(=S)Nc1ccc(O)c(-c2nc3ccccc3s2)c1 is higher in “hERG current change (%, negative = inhibition) at 10uM” value: 7.76% for the first, 13.2% for the second.

Compared with CCOc1ccccc1C(=O)NCC(=O)NCC1CCCCC1, O=C(N/N=C/c1ccc([N+](=O)[O-])o1)C1CCCC1 is lower in “hERG current change (%, negative = inhibition) at 10uM” value: 12.2% for the first, 10.6% for the second.

Going from COc1ccc(N2C(=O)C3C4C=CC(CC4)C3C2=O)c([N+](=O)[O-])c1 (stereo not drawn) to O=C(Cc1ccc([N+](=O)[O-])cc1)N/N=C/c1ccc([N+](=O)[O-])o1, the “hERG current change (%, negative = inhibition) at 10uM” value falls from -5.27% to -64.7%.

Compared with CSc1ccccc1NC(=S)N/N=C/c1cccn1Cc1ccc(F)cc1, Cc1cc(NC(=O)CSc2nnc(-c3ccco3)n2Cc2ccccc2)no1 is lower in “hERG current change (%, negative = inhibition) at 10uM” value: -6.67% for the first, -44.3% for the second.

Compared with COCCn1c(SCC(=O)Nc2ccc(OC)cc2)nnc1-c1ccoc1C, Cc1occc1-c1nnc(SCC(N)=O)n1Cc1ccccc1 is higher in “hERG current change (%, negative = inhibition) at 10uM” value: -3.58% for the first, 3.5% for the second.

First: Cc1occc1-c1nnc(SCC(=O)NCCc2ccccc2)n1C(C)c1ccccc1 (stereo not drawn)
Second: O=C(CCN1CCN(c2ccccc2)CC1)N/N=C/c1ccc([N+](=O)[O-])o1
The “hERG current change (%, negative = inhibition) at 10uM” value of the first is higher: -31.8% for the first, -73.4% for the second.

First: O=C(Cc1ccc([N+](=O)[O-])cc1)N/N=C/c1ccco1
Second: CCCCCC(=O)N/N=C/c1ccc([N+](=O)[O-])o1
The “hERG current change (%, negative = inhibition) at 10uM” value of the first is higher: -15.3% for the first, -26.2% for the second.

With O=C(CN1CCCCCCC1)N/N=C/c1ccc([N+](=O)[O-])o1 the “hERG current change (%, negative = inhibition) at 10uM” value was -52.1%.
